Compound activity from PubChem BioAssay.
GDH-TPI counter-1 = GDH-TPI coupled enzyme inhibition counter-screen; GDH-TPI coupled enzyme counterscreen, NADH absorbance; inhibition, % at 4.8 µM; 1.2% of 360,000 active; in the data active = inhibition above about 30%;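 note: 0% = DMSO wells and 100% = wells lacking the enzyme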
FBA Mtb inh = Mtb fructose-bisphosphate aldolase inhibition. purified M. tuberculosis FBA, fluorescence read-out. inhibition, % at 1 µM. P9WQA3. AID 588726. 2.3% of 360,000 active;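 note: 0% = vehicle and 100% = reference inhibitor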
Target sequence (P9WQA3 whole entry, looked up): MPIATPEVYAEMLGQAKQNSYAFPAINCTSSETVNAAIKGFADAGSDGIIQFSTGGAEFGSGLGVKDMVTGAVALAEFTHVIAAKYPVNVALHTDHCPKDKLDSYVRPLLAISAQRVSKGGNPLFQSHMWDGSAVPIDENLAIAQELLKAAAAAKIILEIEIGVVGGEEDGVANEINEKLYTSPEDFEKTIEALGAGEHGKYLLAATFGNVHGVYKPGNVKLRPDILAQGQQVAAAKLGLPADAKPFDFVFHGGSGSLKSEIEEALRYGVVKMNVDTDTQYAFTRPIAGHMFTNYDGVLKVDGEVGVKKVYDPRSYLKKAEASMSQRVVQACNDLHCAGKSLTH
Mtb BioA inh = blocks M. tuberculosis BioA enzyme activity; AID 602481; purified M. tuberculosis BioA enzyme, plate reader; 0.096% of 360,000 active; inhibition, % at 9.99 µM; in the data active = inhibition above about 40%
Mtb hypoxia inh = inhibitors of hypoxia-regulated fluorescent reporter in Mycobacterium tuberculosis | AID 1159583 | fluorescence inhibition, % (concentration not given with the values) | 0.1% of 300,000 active | M. tuberculosis hypoxia-regulated fluorescent reporter, fluorescence; in the data active = fluorescence inhibition mostly above about 23%, no sharp cut-off; inactive = mostly below about 17%
FadD28 binding = M. tuberculosis FadD28 bisubstrate binding inhibition | 0.22% of 360,000 active | AID 588549 | FadD28 bisubstrate probe binding, fluorescence polarization | inhibition, % at 12.5 µM; in the data active = inhibition above about 8.5%, passing the limit was not always enough
Mtb FBA inh conf = confirmation of M. tuberculosis fructose-bisphosphate aldolase inhibitors; inhibition, % at 1 µM; 78% of 5,600 active; purified M. tuberculosis FBA, fluorescence read-out; shares compounds with FBA Mtb inh;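 note: 0% = vehicle wells and 100% = reference inhibitor wells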
GDH-TPI counter-2 = counter-screen for M. tuberculosis FBA inhibitors: GDH-TPI coupled enzyme inhibition | shares compounds with FBA Mtb inh | GDH-TPI coupled enzyme counterscreen, fluorescence | inhibition, % at 1 µM | 81% of 5,600 active | AID 652141; in the data active = inhibition above about 10%
Starred values were filed as active, the others as inactive; x = no result shown; + = active, no number. Rows were chosen to be rich in hits. Some 2.9% of all compounds tested hit in one or more screens of this group. Cut-off read from the data, not from the text of the source, unless noted: active = inhibition above about 27%; inactive = the rest.

SMILES | GDH-TPI counter-1 | FBA Mtb inh | Mtb BioA inh | Mtb hypoxia inh | FadD28 binding | Mtb FBA inh conf | GDH-TPI counter-2
O=C(Nc1cccc(Cl)c1)N[C@H]1CC[C@@H](CCNC(=O)C2CC2)O[C@H]1CO | x | x | -0.8 | x | x | x | x
O=C(c1cccnc1)N1C[C@H]2[C@@H](c3ccccc31)[C@@H](CO)N2C(=O)C1CCCC1 | x | x | 2.1 | x | x | x | x
C[C@H]1CN([C@@H](C)CO)C(=O)c2cccc(NC(=O)C3CCOCC3)c2O[C@@H]1CN(C)Cc1ccc(-c2ccccc2)cc1 | x | x | -0.4 | x | x | x | x
Cn1cc(C(=O)NN=Cc2cccc([N+](=O)[O-])c2)c2ccccc21 | x | x | x | 5.0 | x | x | x
N#Cc1c(-c2ccc(F)cc2)cc(-c2cccnc2)nc1N | -17.3 | 24.3 | -0.8 | x | 1.0 | x | x
COCCCNc1nc2nonc2nc1N1C[C@H]2CC[C@H]1C2 | 15.9 | 3.9 | x | -4.6 | -3.2 | x | x
Cc1cc(N=Cc2c(O)n(-c3cccc(Cl)c3)c(=O)c3ccccc23)no1 | 19.5 | 56.8* | -1.3 | -6.1 | -3.1 | 105.5* | 82.6*
CCCN(CCC)CCCNC(=O)c1cn(CCOC)c(=O)c2c1c1ccccc1n2C | 20.1 | 32.3* | -1.3 | 9.9 | -2.2 | 118.4* | 89.9*
COc1ccc(N2C(=O)c3ccccc3S2(=O)=O)cc1 | -6.2 | -6.0 | -0.2 | 10.3 | -5.9 | x | x
Cc1coc2c1c(C)cc1oc(=O)c(CC(=O)NCCC(=O)O)c(C)c12 | 10.0 | 90.8* | -1.2 | 7.7 | -1.9 | 61.7* | 56.6*
CO[C@H](CN(C)C(=O)Nc1ccc(C(F)(F)F)cc1)[C@@H](C)CN(Cc1ccccc1Cl)[C@H](C)CO | x | x | 0.7 | x | x | x | x
N#Cc1nc(-c2ccc(OCc3ccccc3)cc2)oc1NCc1ccco1 | 19.8 | 6.9 | -1.2 | 11.6 | 2.0 | x | x
Cc1ccc2nc3c(cc(C(=O)NCCN4CCOCC4)c(=N)n3CCCN3CCOCC3)c(=O)n2c1 | 5.4 | 78.3* | -1.1 | x | -1.6 | 61.3* | 42.3*
Cc1cc(S(N)(=O)=O)c(N)c(S(N)(=O)=O)c1 | 7.8 | 28.8* | 0.9 | 8.8 | -3.7 | + | +
CCc1c(C)c2ccc(OCC(=O)NCC3CCC(C(=O)O)CC3)cc2oc1=O (stereo not drawn) | 18.6 | 79.4* | 1.9 | x | 0.3 | 55.5* | 36.0*
Cc1cc2c(c(=O)n1CCc1ccccc1)C(c1ccco1)C(C#N)=C(N)O2 (stereo not drawn) | 5.5 | 40.1* | -2.3 | 1.4 | -1.4 | 1.9 | -3.0
Cc1cc(OC(C)C(=O)N[C@H](C(=O)O)c2ccccc2)c2c3c(c(=O)oc2c1)CCC3 (stereo partly drawn) | 2.9 | 108.2* | -0.3 | x | -4.3 | 143.9* | 104.7*
O=C(O)c1ccccc1NCCO | 6.6 | 47.5* | x | 4.0 | -5.2 | 138.2* | 123.2*
C[C@H]1CN([C@@H](C)CO)C(=O)c2cccc(NC(=O)C3CC3)c2O[C@@H]1CN(C)Cc1ccccc1 | x | x | -3.0 | x | x | x | x
COc1cc2cc(CN(Cc3nnnn3Cc3ccccc3)CC3CCCO3)c(=O)[nH]c2cc1OC (stereo not drawn) | 0.0 | 35.0* | 0.5 | -1.6 | -2.3 | 135.8* | 144.4*
C[C@@H](NCCc1ccc(O)cc1)[C@@H](O)c1ccc(O)cc1 | 5.3 | 2.4 | 0.6 | x | -0.8 | x | x
CC(C)OCCCNC(=O)c1c(N)n(CC2CCCO2)c2nc3ccccc3nc12 (stereo not drawn) | 4.9 | 48.5* | x | -0.8 | 2.0 | + | +
CO[C@@H]1CN(C)C(=O)c2ccc(NC(=O)C3CCOCC3)cc2OC[C@@H](C)N(C)C[C@H]1C | x | x | -0.7 | x | x | x | x
COc1ccc([Si](C)(C)[C@@H]2[C@@H](CCO)O[C@]3(C(=O)N(Cc4ccccc4)c4ccc(N5C(=O)c6cccc7cccc5c67)cc43)[C@H]2C)cc1 | x | x | 0.8 | x | x | x | x
CCCNC(=O)c1c(N)n(CC2CCCO2)c2nc3ccccc3nc12 (stereo not drawn) | 15.2 | 98.9* | x | 1.1 | 2.2 | 100.8* | 78.6*
SMILES | GDH-TPI counter-1 | FBA Mtb inh | Mtb BioA inh | Mtb hypoxia inh | FadD28 binding | Mtb FBA inh conf | GDH-TPI counter-2
CC(C)CC#Cc1cnc2c(c1)C(=O)N([C@H](C)CO)C[C@@H](C)[C@H](CN(C)Cc1ccccc1)O2 | x | x | 0.4 | x | x | x | x
Cc1csc2ncc(C(=O)NCc3ccccn3)c(=O)n12 | 36.1* | 64.6* | 1.6 | 11.6 | -0.1 | 175.1* | 147.4*
Fc1ccc(C2C3=C(Nc4ncnn42)c2ccccc2OC3c2ccncc2)cc1 (stereo not drawn) | 0.9 | 37.3* | 5.3 | x | -1.8 | 101.8* | 64.4*
O=C(NN1C(=O)/C(=C/C=C/c2ccccc2)SC1=S)c1ccncc1 | 5.7 | -12.6 | x | -5.5 | -1.9 | x | x
CCc1cc(=O)oc2cc(C)cc(OC(C)C(=O)NC3CC(C)(C)NC(C)(C)C3)c12 (stereo not drawn) | 13.0 | 72.2* | -0.5 | 7.7 | -1.9 | 49.1* | 42.4*
O=C1c2ccccc2C(=O)N1c1nc2nccc(-c3ccccc3)n2n1 | 7.9 | 32.4* | -1.3 | 11.9 | -1.2 | 31.3* | 35.3*
O=[N+]([O-])c1ccccc1S(=O)(=O)N1CCCC(C(F)(F)F)C1 (stereo not drawn) | 18.8 | 40.8* | 0.2 | 11.3 | -1.4 | 46.0* | 39.2*
CC(C)NC(=O)NCC[C@H]1CC[C@H](NC(=O)Nc2ccccc2)[C@@H](CO)O1 | x | x | 0.8 | x | x | x | x
Cc1nc(-c2coc3c(CN(C)C)c(O)ccc3c2=O)cs1 | 19.7 | 41.9* | 0.3 | 5.9 | 0.4 | 5.8 | -2.6
Nn1c(=O)[nH]c2c([nH]c3ccccc32)c1=O | -11.7 | 27.5* | x | 6.6 | -5.0 | 107.5* | 85.8*
COc1ccc2nc(CC(C)(C)CC(=O)O)c[n+]([O-])c2c1 | 8.8 | 63.6* | -0.7 | 8.3 | -0.9 | + | +
COc1ccc(-c2nc3n(c(=O)c2C#N)CCS3)cc1 | 6.9 | 28.1* | x | 11.3 | -3.9 | 32.4* | 27.9*
CSc1nc(-c2ccccc2)c(-c2ccccc2)[nH]1 | -5.5 | 49.5* | 1.4 | 13.1 | -4.1 | 7.4 | -4.2
COc1ccc(C=NOCC(=O)Nc2ccc3c(c2)OCO3)c(OC)c1 | x | x | x | -0.9 | x | x | x
N=c1c(C(=O)NCCN2CCOCC2)cc2c(=O)n3ccccc3nc2n1CCCN1CCOCC1 | 10.7 | 88.4* | -1.5 | x | -1.2 | 155.7* | 117.2*
Nc1nc2c(c3c1c(=O)oc1ccccc13)CCCCC2 | 1.9 | 38.1* | -1.1 | 14.2 | -2.2 | -10.8 | -14.2
COc1ccc(NC(=O)N(C)C[C@H]2OCc3ccccc3-c3c(n(C)c4ccccc34)C(=O)N([C@@H](C)CO)C[C@H]2C)c(OC)c1 | x | x | 0.7 | x | x | x | x
COc1ccc(C=NNC(=O)c2ccc(NS(=O)(=O)c3cccs3)cc2)cc1 | x | x | x | 4.1 | x | x | x
Cc1nc2nc(CCNS(=O)(=O)c3ccc(Cl)cc3)cn2nc1C | 4.3 | 72.2* | -2.6 | x | 0.2 | 61.5* | 63.0*
CC(C)c1ccc(OCCCCN2CCCCC2)cc1 | -0.6 | 97.6* | 0.3 | 11.5 | -1.6 | 129.8* | 106.1*
